SMILES strings stand for the structures.
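Further: viability read by CCK-8 kit in 96-well plates, part of a combination screen pairing lipid-metabolism-targeting compounds with erastin.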

For this experiment, the system named is MDA-MB-231. The experiment is described as follows: relative cell viability, compound + erastin, vs DMSO (fraction of DMSO control); higher = less growth inhibition. The settings on record: 72 h.
In the case of `O=C(Nc1ccncc1)c1cc([N+](=O)[O-])ccc1Cl` + CCOc1ccccc1-n1c(C(C)N2CCN(C(=O)COc3ccc(Cl)cc3)CC2)nc2ccccc2c1=O [erastin], the relative cell viability was determined as 0.726.

Take `CC(C)[C@H]1CC[C@H](C(=O)N[C@H](Cc2ccccc2)C(=O)O)CC1` [Nateglinide] + CCOc1ccccc1-n1c(C(C)N2CCN(C(=O)COc3ccc(Cl)cc3)CC2)nc2ccccc2c1=O [erastin]: the relative cell viability came out at 0.734.

With `CCOc1cc(CC(=O)N[C@@H](CC(C)C)c2ccccc2N2CCCCC2)ccc1C(=O)O` [Repaglinide] + CCOc1ccccc1-n1c(C(C)N2CCN(C(=O)COc3ccc(Cl)cc3)CC2)nc2ccccc2c1=O [erastin], the relative cell viability was 0.566.

Turning to `Cn1nc(C(=O)N(Cc2ccccc2)Cc2ccc(C(=O)O)cc2)c2c1-c1cc(Cl)ccc1OC2` [Nidufexor] + CCOc1ccccc1-n1c(C(C)N2CCN(C(=O)COc3ccc(Cl)cc3)CC2)nc2ccccc2c1=O [erastin], the relative cell viability was determined as 0.771.

As for `CN(C)c1cccc(-c2c3c(=O)n(-c4ccccc4Cl)[nH]c3cc(=O)n2C)c1` + CCOc1ccccc1-n1c(C(C)N2CCN(C(=O)COc3ccc(Cl)cc3)CC2)nc2ccccc2c1=O [erastin], the relative cell viability turned out to be 1.23.

With `CC1(C)C[C@H]2C3=CC[C@@H]4[C@@]5(C)CC[C@H](O)[C@@](C)(CO)[C@@H]5CC[C@@]4(C)[C@]3(C)C[C@H](O)[C@@]2(CO)[C@@H](O)[C@@H]1O` [Gymnemagenin] + CCOc1ccccc1-n1c(C(C)N2CCN(C(=O)COc3ccc(Cl)cc3)CC2)nc2ccccc2c1=O [erastin], the relative cell viability was 0.785.

These data come from the supplement of paper PMC9492666.
